In PubChem BioAssay (NCI):
This is part of a sample that, as a whole, favours compounds with a hit. Of some 83,000 tested, about 20% had one in any assay.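 Results are percent growth after 48 hours of single-concentration exposure. 100 means growth as in untreated cells, lower positive values show inhibition; negative values down to -100 show cell death.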 Unmarked numbers belong to inactive results. Active and inactive are the calls of the source. Rule for the calls: active = growth percent below 10; inactive = the rest.

Key:
Assay in all cases: NCI-60 one-dose screen, 48 h (100 = growth as untreated, 0 = no growth, -100 = all killed)
Details in all cases: 10 µM unless noted
NCI-H23 lung = tested on: NCI-H23 lung
NCI-H226 lung = tested on: NCI-H226 lung
NCI-H322M lung = tested on: NCI-H322M lung
HOP-62 NSCLC = tested on: HOP-62 NSCLC
NCI-H460 lung = tested on: NCI-H460 lung
HOP-92 NSCLC = tested on: HOP-92 NSCLC
NCI-H522 lung = tested on: NCI-H522 lung
A549/ATCC NSCLC = tested on: A549/ATCC NSCLC
786-0 renal = tested on: 786-0 renal
COLO 205 colon = tested on: COLO 205 colon
DU-145 prostate = tested on: DU-145 prostate
K-562 leukemia = tested on: K-562 leukemia
MALME-3M melanoma = tested on: MALME-3M melanoma
MDA-MB-231 breast = tested on: MDA-MB-231 breast
RXF 393 renal = tested on: RXF 393 renal
SF-268 CNS = tested on: SF-268 CNS
SF-295 CNS = tested on: SF-295 CNS
SF-539 CNS = tested on: SF-539 CNS
UACC-257 melanoma = tested on: UACC-257 melanoma
M14 melanoma = tested on: M14 melanoma

| Structure (SMILES) | growth (NCI-H23 lung) | growth (NCI-H226 lung) | growth (NCI-H322M lung) | growth (HOP-62 NSCLC) | growth (NCI-H460 lung) | growth (HOP-92 NSCLC) | growth (NCI-H522 lung) | growth (A549/ATCC NSCLC) | growth (786-0 renal) | growth (COLO 205 colon) | growth (DU-145 prostate) | growth (K-562 leukemia) | growth (MALME-3M melanoma) | growth (MDA-MB-231 breast) | growth (RXF 393 renal) | growth (SF-268 CNS) | growth (SF-295 CNS) | growth (SF-539 CNS) | growth (UACC-257 melanoma) | growth (M14 melanoma) |
| --- | --- | --- | --- | --- | --- | --- | --- | --- | --- | --- | --- | --- | --- | --- | --- | --- | --- | --- | --- | --- |
| C[n+]1c(/C=C/c2ccc(N(CCCl)CCCl)cc2)sc2ccccc21 | 44.9% | 73.7% | 95% | 52.2% | 20.7% | 61.9% | 16.4% | 40.2% | 50.3% | 32.2% | 45.2% | 15.3% | 54% | 80.8% | 85.6% | 57.7% | 55.7% | 45.4% | 64.7% | 64.7% |
| COc1cc(/C=C\c2cc(OC)c(OC)c(OC)c2)cc(NS(=O)(=O)c2cccc(Cl)c2)c1OC | 22.9% | 51.8% | 50% | 63.2% | 6.99% (active) | 47% | 9.96% (active) | 21.4% | 6.56% (active) | -68.2% (active) | -31.6% (active) | 11.2% | 112% | 27% | 37.8% | -2.74% (active) | 13.8% | -0.958% (active) | 57.3% | 9.89% (active) |
| COc1cc2c(cc1OCCCCn1c(-c3cccs3)nc3ccccc31)N=C[C@@H]1CCCN1C2=O | -37.9% (active) | -34.7% (active) | -30.5% (active) | 17.7% | -4.31% (active) | -64.6% (active) | -27.4% (active) | -7.19% (active) | 1.78% (active) | -73.5% (active) | 10.7% | -26.7% (active) | -77% (active) | -18.6% (active) | -60.4% (active) | -7.58% (active) | -8% (active) | -25.3% (active) |  | -46.2% (active) |
| CC[C@H](C)[C@H](NC(=O)c1cccn1C)C(=O)N(C)[C@H](C[C@@H](OC(C)=O)c1nc(C(=O)N[C@@H](Cc2ccccc2)C[C@H](C)C(=O)OC)cs1)C(C)C | 22.8% | 7.57% (active) | 37.6% | 10.1% | 6.58% (active) | 22.4% | -19.3% (active) | 14.4% | 12.7% | -69.7% (active) | 5.31% (active) | 6.81% (active) | 73.6% | -13.7% (active) | 3.6% (active) | 19.1% | 7.85% (active) | -12.7% (active) | 51.8% | -0.428% (active) |
| CC(C)=CC1C(C(=O)OCc2cccc(Oc3ccccc3)c2)C1(C)C (stereo not given) | 88.6% | 102% | 96.5% | 110% | 98.6% | 56.8% | 73.5% | 92.4% | 81.3% | 101% | 109% | 92.6% | 87.8% | 90.2% | 121% | 113% | 90.3% | 110% | 104% | 95.3% |
| CC[C@H](C)[C@@H]([C@@H](CC(=O)N1CCC[C@H]1[C@H](OC)[C@@H](C)C(=O)N[C@H](C)[C@@H](O)c1ccccc1)OC)N(C)C(=O)[C@@H](NC(=O)[C@@H](NC)C(C)C)C(C)C | 27.9% | 66.9% | 50.8% | 25.8% | 9.17% (active) | 11.5% | -36.1% (active) | 21.4% | 21.2% | -72.1% (active) | 10.5% | 11% | 55.6% | 16.9% | 46% | 39% | 10.8% | -13.9% (active) | 65.7% | 1.24% (active) |
| C[C@@H]1O[C@@H](O[C@H]2C[C@@H](O)[C@]3(CO)C4C(CC[C@]3(O)C2)[C@@]2(O)CC[C@H](C3=CC(=O)OC3)[C@@]2(C)C[C@H]4O)[C@H](O)[C@H](O)[C@H]1O (stereo not given in full) | -67.1% (active) | -72.3% (active) | -64.5% (active) | -99.5% (active) | -75.9% (active) | -0.733% (active) | -54.4% (active) | -91.4% (active) | -95.3% (active) | -84.2% (active) | -94.4% (active) | -22.4% (active) | -31% (active) | -22.5% (active) | -26.6% (active) | -91.7% (active) | -51.5% (active) | -80.1% (active) | -91.7% (active) | -86.2% (active) |
| ClC1=C(Cl)C(Cl)(C2(Cl)C(Cl)=C(Cl)C(Cl)=C2Cl)C(Cl)=C1Cl | -14.4% (active) | -81.5% (active) | 98.3% | 60.4% | 67.6% | -63.5% (active) | -68.2% (active) | 45% | -66.4% (active) | -68.6% (active) | -43.1% (active) | -24.6% (active) | -67.5% (active) | -29.3% (active) | -83.2% (active) | -46.4% (active) | 89.6% | -59% (active) | -60.4% (active) | -57.6% (active) |
| CC1CCCC(C[N+](C)(C)C)C1=O (stereo not given) | 109% | 95.4% | 77.2% | 106% | 117% | 83.8% | 98.7% | 104% | 112% | 118% | 115% | 88.3% | 76.5% | 104% | 112% | 112% |  | 94.2% | 112% | 101% |
| O=C(Nc1ccc(Cl)cc1)Nc1nccs1 | 50.5% | 69.9% | 40.6% | 31.7% | 21% | 38.6% | -32.3% (active) | 38.6% | 56.8% | 3.09% (active) | 17.7% | 15.1% | 45.2% | 46.5% | 2.93% (active) | 48.8% |  | 10.8% | 44.3% |  |
| N#C[S-].[Au+].c1ccc(CN2[CH-]N(Cc3ccccc3)C(c3ccccc3)=C2c2ccccc2)cc1 | 8.69% (active) | 24.4% | 30.3% | 16% | 4.03% (active) | -25% (active) | -30.9% (active) | 12.8% | 7% (active) | -76.9% (active) | 23.6% | 0.413% (active) | -5.77% (active) | -36% (active) | 3.56% (active) | 29.9% |  | 22.9% | -9.77% (active) | 15.8% |
| O=C(O)CNC(=O)C(Cl)(Cl)Cl | 106% | 94.1% | 97.7% | 107% | 96.2% | 87.2% | 85.1% | 98.2% | 98.8% | 106% | 107% | 108% | 97.6% | 103% | 92.1% | 104% |  | 103% | 88% |  |
| CCCc1cc(O)c2c3c(c(=O)oc2c1)CN(C)CC3 | 54.5% | 38.9% | 42.9% | 28.6% | 11.9% | 81.6% | 18.4% | 29.1% | 55% | 21% | 43% | 12% | -1.24% (active) | 60.4% | 10.9% | 37% |  | 31.7% | 68.5% | 16.4% |
| COc1ccc(O)c(CNC(=O)CN2CCCC2=O)c1 | 103% | 99.4% | 95.6% | 97.1% | 97.5% | 86.1% | 101% | 105% | 105% | 100% | 108% | 99.4% | 96.6% | 96.5% | 109% | 96.8% | 103% |  | 104% | 98% |
| COc1cc(NCCCN=C(N)N)c2ncccc2c1 | 14.1% | 86.2% | 74% | 73% | 96.4% | 56.7% | -10.2% (active) | 84.8% | 95.4% | 89.8% | 103% | 93.7% | 21.1% | 64.8% | 102% | 25.2% | 88.6% |  | 90.3% | 100% |
